Source: PubChem BioAssay
Rows were chosen to be rich in hits. Some 3.2% of all compounds tested hit in one or more screens of this group.
NCF1 inh – inhibitors of human p47phox binding. P14598. p47phox/p22phox peptide binding, fluorescence polarization, 2 h. inhibition, % at 24.7 µM. 0.53% of 220,000 active;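 active = inhibition above about 30%, limit read from the data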
Target sequence (P14598 whole entry, looked up): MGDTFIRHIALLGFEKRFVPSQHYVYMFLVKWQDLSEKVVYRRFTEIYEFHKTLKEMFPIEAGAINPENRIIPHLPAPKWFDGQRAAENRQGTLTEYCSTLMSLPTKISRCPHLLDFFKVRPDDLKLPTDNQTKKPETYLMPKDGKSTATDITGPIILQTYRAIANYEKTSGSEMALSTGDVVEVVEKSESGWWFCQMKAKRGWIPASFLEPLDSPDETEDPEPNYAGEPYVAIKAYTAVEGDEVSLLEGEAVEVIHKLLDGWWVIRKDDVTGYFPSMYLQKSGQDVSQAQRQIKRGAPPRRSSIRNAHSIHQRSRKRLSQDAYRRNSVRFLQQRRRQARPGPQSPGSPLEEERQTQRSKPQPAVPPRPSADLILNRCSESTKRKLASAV
14-3-3 Bad inh – disrupts binding of bovine 14-3-3 zeta to phospho-Bad peptide. P63103. TR-FRET 14-3-3zeta/Dy647-pBad peptide displacement, 1 h. inhibition, % at 21.7 µM. 0.71% of 220,000 active;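 active = inhibition above about 70%, limit read from the data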
Target sequence (P63103 whole entry, looked up): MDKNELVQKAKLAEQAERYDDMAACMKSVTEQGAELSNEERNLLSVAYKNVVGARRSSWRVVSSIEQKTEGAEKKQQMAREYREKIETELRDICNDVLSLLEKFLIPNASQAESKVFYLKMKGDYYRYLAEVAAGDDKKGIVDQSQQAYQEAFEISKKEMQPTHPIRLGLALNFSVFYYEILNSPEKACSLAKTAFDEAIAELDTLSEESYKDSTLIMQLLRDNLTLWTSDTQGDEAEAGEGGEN
Mcl1 Noxa PPI – disrupts binding of human Mcl-1 to Noxa peptide. AID 1022. 1.5% of 220,000 active. inhibition, % at 21.7 µM. TR-FRET Mcl-1/Noxa peptide binding, 2 h;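 active = compounds that cut the protein-peptide binding signal by more than 50% relative to plate controls in a single-dose test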;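 also: His-tagged Mcl-1 with rhodamine Noxa BH3 peptide and terbium anti-His antibody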
Mcl-1 Bim block – disrupts Bim peptide binding to human Mcl-1; inhibition, % at 10 µM; Bead-based flow cytometry, Bim peptide-Mcl-1 binding; 0.1% of 190,000 active; Q07820; in the data active = inhibition above about 40%
Mcl1-Bid inh – Mcl-1/Bid interaction inhibition. Q07820. TR-FRET Mcl-1/Bid-Dy647 peptide binding, 1536-well. inhibition, % at 21.7 µM. 0.97% of 220,000 active;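 active = compounds that cut the binding signal by more than half at the single screening dose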;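 also: His-tagged Mcl-1 with europium anti-His antibody binding Bid BH3 peptide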
Each line names hits and unclear results; the compound was inactive in the other large screens; ! = not confirmed by another sample.

CCn1c(SCC(=O)N2CCOCC2)nc2oc3c(Cl)cc(Cl)cc3c(=O)c2c1=O	Mcl1 Noxa PPI 54
CCc1ccc(NS(=O)(=O)c2ccc3[nH]cc(C(=O)NCC4CCCO4)c(=O)c3c2)cc1 (centres undefined)	Mcl1-Bid inh 54
CCN(CC)S(=O)(=O)c1cc(NC(=O)CSc2nccn2C)ccc1C	none
COC(=O)c1cc([N+](=O)[O-])c(-n2ccnc2)c([N+](=O)[O-])c1	none
CCc1nnc(NC(=O)c2sc3nc4c(cc3c2N)CCCCCC4)s1	Mcl1 Noxa PPI 53
c1ccc(NCc2ccccn2)cc1	none
O=C1ON=C(c2ccc(Cl)cc2)/C1=C/c1ccc(O)cc1	Mcl1 Noxa PPI 66
COc1ccc(/C=C2/C(=O)N(Cc3ccccc3)N=C2C)cc1	none
CC(C)n1c(SCC(=O)Nc2ccc3c(c2)OCO3)nc2c1c(=O)n(C)c(=O)n2C	Mcl1-Bid inh 72
O=C1NC(c2ccc(-c3ccccc3[N+](=O)[O-])o2)C(C(=O)c2ccc(F)cc2)C(O)(C(F)(F)F)N1 (centres undefined)	Mcl1 Noxa PPI 54.5
COC(=O)[C@H](CC(C)C)NC(=O)Nc1ccc(S(N)(=O)=O)cc1	none (no result: Mcl-1 Bim block)
CCN(CC)C(=O)C(=O)Nc1ccc(F)c(Cl)c1	none
O=C(O)COc1ccccc1C(Nc1ccccn1)c1cc(Cl)c2cccnc2c1O (centres undefined)	Mcl1 Noxa PPI 91, Mcl1-Bid inh 74
COc1cccc(C(=O)N2CCN(C3CCC(c4ccccc4)CC3)CC2)c1 (centres undefined)	14-3-3 Bad inh 74.6
CCOc1cc(/C=N/NC(=O)c2ccncc2)ccc1OS(C)(=O)=O	none
COc1cc(OC)c([N+](=O)[O-])cc1/C=N/NC(=O)c1ccncc1	Mcl1 Noxa PPI 71
Cc1ccc(NC2=C/C(=N/S(=O)(=O)c3cccs3)c3ccccc3C2=O)cc1C	NCF1 inh 36
COc1cc2c(=O)n(Cc3ccccc3)c(=O)n(CC(=O)NCc3ccco3)c2cc1OC	Mcl1-Bid inh 52
Oc1ccc2ccccc2c1C1Nc2cccc3cccc(c23)N1	Mcl1 Noxa PPI 50.6
OCCNCCOCCOc1ccccc1-c1ccccc1	none
CCNc1cc2n(c(=O)n1)CCc1cc(OC)c(OC)cc1-2	none
CN(C)CCOCCOc1ccccc1-c1ccccc1	14-3-3 Bad inh 87.0
CCc1ccc(CN(C)Cc2nc(-c3cccc(Cl)c3)no2)nc1	none
COc1ccc(C(=O)C2C(c3ccc(-c4ccccc4[N+](=O)[O-])o3)NC(=O)NC2(O)C(F)(F)F)cc1 (centres undefined)	Mcl1 Noxa PPI 57.0
O=C(Nc1ccc(F)cc1F)c1cc(-c2ccco2)on1	none
CC(=O)Oc1cc2c(cc1Cl)C(c1cccs1)CC1(CC(C)(C)NC(=S)N1)O2 (centres undefined)	none
O=C(CSc1cccc2cccnc12)N/N=C/c1cccc(O)c1	none
Cc1cc(Br)ccc1NCc1ccccn1	14-3-3 Bad inh 76
Cc1cccc(/N=C/c2sc3ccccc3c2O)n1	Mcl1 Noxa PPI 82 (no result: Mcl-1 Bim block)
Cc1ccc(C(=O)Oc2ccccc2N2C(=O)C3C4CCC(C4)C3C2=O)cc1 (centres undefined)	none
COc1cc2c(cc1OC)-c1cc(NC3CCCCCCC3)nc(=O)n1CC2	Mcl1-Bid inh 100.1
CC(=O)c1cccc(NC(=O)CN2C(=S)NC(C)(C)CC2C)c1 (centres undefined)	none
N#Cc1c(-c2ccco2)cc(C2CC2)nc1N	none
Cc1cc(=O)oc2cc(OS(C)(=O)=O)ccc12	none
COCCN1C(=O)/C(=C/c2ccc(Oc3ccc([N+](=O)[O-])cn3)c(OC)c2)SC1=Nc1ccccc1	none
CC1=C(C#N)C(=O)N(C2CCS(=O)(=O)C2)C(=O)/C1=C\c1ccco1 (centres undefined)	14-3-3 Bad inh 76.9, Mcl1 Noxa PPI 109.6, Mcl1-Bid inh 60.5 (no result: Mcl-1 Bim block)
Cn1cccc1/C=C1\SC(=S)N(NC(=O)c2cccc(Cl)c2)C1=O	none
Cc1cc(=O)n2ccsc2n1	none
C=CCc1c(C)nc(SCC(N)=O)[nH]c1=O	none
O=C(O)c1cc(-c2ccc(O)cc2)on1	14-3-3 Bad inh 79.3
CSc1ccccc1NC(=O)c1noc2c1CCC2	Mcl1 Noxa PPI 66.2
Cc1cccc(N(CC(N)=O)C2SC(=O)N(c3ccccc3)C2=O)c1 (centres undefined)	none
CCOCCCNC(=O)c1c[nH]c2ccc(S(=O)(=O)Nc3cccc(OC)c3)cc2c1=O	Mcl1-Bid inh 56
O=C(O)COc1ccc(/C=N/NC(=O)c2ccc(-c3csc(Nc4ccc(Cl)cc4)n3)cc2)cc1	14-3-3 Bad inh 94, Mcl1 Noxa PPI 88, Mcl1-Bid inh 95 (no result: Mcl-1 Bim block)
Cn1c(=O)c(C(=O)COC(=O)c2cc(-c3ccco3)nc3ccccc23)c(N)n(CC2CC2)c1=O	Mcl1 Noxa PPI 95
CC(C)(C)C(O)CN1CCCC1 (centres undefined)	none
CS(=O)(=O)Nc1ccccc1C(=O)N1CCN(c2ccccc2)CC1	none
CCc1ccc(C(=O)Nc2ccc(OC)c(S(=O)(=O)N3CCOCC3)c2)cc1	none
O=C(Nc1ccc2nc(-c3ccc4nc[nH]c4c3)[nH]c2c1)c1cccs1	Mcl1 Noxa PPI 79.5
CC1CCCCC1NC(=O)COC(=O)c1c2c(nc3ccccc13)/C(=C/c1ccco1)CC2 (centres undefined)	Mcl1 Noxa PPI 52
Cc1cccc(C)c1OCCNC(=O)OCc1ccccc1	none
COc1ccccc1C(=O)C1CCCN(C(=O)CN2CCCCC2=O)C1 (centres undefined)	none
CCc1oc2ccccc2c1C(=O)c1cc(Br)c(O)c(Br)c1	Mcl1-Bid inh 51.8!
Cc1ccccc1Nc1nnc(SCC(=O)NC(=O)NCc2ccco2)s1	Mcl1 Noxa PPI 56
O=C(/C=C/c1ccccc1)N(Cc1cccc(Cl)c1)C1CCS(=O)(=O)C1 (centres undefined)	none (no result: Mcl-1 Bim block)
Cc1ccc(-c2nnc(SCC(=O)Nc3cccc(C(=O)N4CCOCC4)c3)n2C)cc1	none
COc1ccc([N+](=O)[O-])cc1NS(=O)(=O)c1cccc(C(=O)O)c1	none (no result: Mcl-1 Bim block)
CN1CCN(/N=C/c2ccc(N(C)c3ccccc3)cc2)CC1	none
CCO[C@H]1OC(C(N)=O)=C[C@@H](c2ccccc2)[C@@H]1CCCO	Mcl1-Bid inh 51
COc1ccc(O)c(CN2CCN(C/C=C/c3ccccc3)CC2)c1	14-3-3 Bad inh 73.8
O=C(NC(=S)Nc1ccccn1)c1cccc([N+](=O)[O-])c1	none (no result: Mcl-1 Bim block)
CCOc1ccc2nc(COC(=O)c3ccco3)c(C(C)=O)[n+]([O-])c2c1	NCF1 inh 48
CCCCNS(=O)(=O)c1ccc(OC)c(C)c1	none
CCOP1(=O)OCC2OC(n3cnc4c(N)ncnc43)C(O)C2O1 (centres undefined)	none (no result: Mcl-1 Bim block)
CCN1CCN(Cc2ccc(NC(=O)c3ccc(C)c(NC(=O)c4ccc5n[nH]nc5c4)c3)cc2C(F)(F)F)CC1	none (no result: Mcl-1 Bim block)
COCCN1C(=O)C(=O)/C(=C(/O)c2ccc(S(=O)(=O)N3CCOCC3)cc2)C1c1cccc(Cl)c1 (centres undefined)	Mcl1-Bid inh 66.4 (no result: Mcl-1 Bim block)
COc1c(-c2ccc(O)c(O)c2)oc2cc(O)cc(O)c2c1=O	Mcl1 Noxa PPI 55.7 (no result: Mcl-1 Bim block)
O=C(O)CCc1ccc(-c2ccc(Br)cc2)n1Cc1ccco1	Mcl1 Noxa PPI 51.5
COc1ccc(-c2c(C)nn(Cc3ccccc3)c2N)cc1	14-3-3 Bad inh 85.9
